A short description of experiment [1]: E. coli DRC41 culture turbidity changes, primary screen, E. coli filamentation inducer project, strain DRC41, OD650, 48 h (AID 1152).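 Further: E. coli MC1000 strain DRC41 lacking acrAB efflux pump and sulA.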 The settings on record: E. coli DRC41 (acrAB sulA), higher = more signal, called active from +8 up or from −8 down.
Experiment [2] can be described thus: small-molecule binders of probe aLefty1, primary screen, biochemical, small-molecule microarray, 635/667 nm fluorescence (AID 1153).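 Further: score merges spot fluorescence with signal-to-noise ratio from the scanned slide images.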 The settings on record: higher = more signal.
The nature of experiment [3]: PSAC antagonists in infected red cells, primary screen, cell-based, P. falciparum Indochina, OD700, 1 h (AID 1154). The conditions noted are these: P. falciparum Indochina infected RBC osmotic lysis, higher = more signal, called active from +8 up or from −8 down.
Experiment [4] is described as follows: PSAC antagonists in infected red cells, primary screen, cell-based, P. falciparum Indochina, OD700, 2 h (AID 1155).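 Further: lysis reports solute entry through the parasite surface anion channel PSAC; channel blockers reduce lysis of infected cells.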 The conditions noted are these: P. falciparum Indochina infected erythrocytes, osmotic lysis OD700; higher = more signal, called active from +8 up or from −8 down.
Experiment [5] in a line: osmotic lysis modulators in infected erythrocytes, primary screen, PSAC antagonist project, cell-based, P. falciparum Indochina, OD700, 3 h (AID 1156). The conditions noted are these: higher = more signal, called active from +8 up or from −8 down.
The nature of experiment [6]: PSAC antagonists in infected red cells, primary screen, cell-based, P. falciparum Indochina, OD700, 18 h (AID 1157). The settings on record: P. falciparum Indochina infected erythrocytes, osmotic lysis OD700, 18 h; higher = more signal, called active from +8 up or from −8 down.
Experiment [7] in a line: modulators of S6 phosphorylation in cells, primary screen, cell-based, A549, cytoblot, luminescence, serum-stimulated (AID 1158).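 Further: serum-stimulated A549 lung adenocarcinoma cells; signal is phosphorylated S6 detected by cytoblot immunostaining with HRP secondary.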 The settings on record: A549 phospho-S6 cytoblot, 5 h, higher = more signal.
The target in experiment [8] is NADPH oxidase 2 (Homo sapiens) (UniProt P04839). Nature of the experiment: NOX2-dependent H2O2 signal modulators, primary screen, NOX inhibitor project, cell-based, HEK293-NOX2, PMA-stimulated, Amplex Red fluorescence (AID 1159). Further: test concentration not given here. The settings on record: 45 min, higher = more signal, called active from +8 up or from −8 down.
Chain of NADPH oxidase 2 (Homo sapiens) (P04839 whole entry, looked up): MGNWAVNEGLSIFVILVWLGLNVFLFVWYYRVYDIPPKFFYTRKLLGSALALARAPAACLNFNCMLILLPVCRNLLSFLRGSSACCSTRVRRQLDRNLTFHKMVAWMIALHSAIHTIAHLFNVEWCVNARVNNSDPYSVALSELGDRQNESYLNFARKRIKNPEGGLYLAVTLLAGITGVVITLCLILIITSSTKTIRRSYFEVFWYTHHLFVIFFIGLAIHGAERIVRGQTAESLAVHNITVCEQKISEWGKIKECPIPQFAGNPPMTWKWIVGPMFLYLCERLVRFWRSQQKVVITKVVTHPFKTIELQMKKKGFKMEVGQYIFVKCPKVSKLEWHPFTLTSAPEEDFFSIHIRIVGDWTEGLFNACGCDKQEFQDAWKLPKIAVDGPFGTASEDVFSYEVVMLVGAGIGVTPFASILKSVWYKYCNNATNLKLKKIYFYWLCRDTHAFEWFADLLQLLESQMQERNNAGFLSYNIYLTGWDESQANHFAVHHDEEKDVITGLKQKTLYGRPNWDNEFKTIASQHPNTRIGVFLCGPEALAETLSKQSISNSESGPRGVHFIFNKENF
The target in experiment [9] is NADPH oxidase 4 (Homo sapiens) (UniProt Q9NPH5). As to the kind of experiment: NOX4-dependent H2O2 signal modulators, primary screen, NOX inhibitor project, cell-based, HEK293-NOX4, tetracycline-induced, Amplex Red fluorescence (AID 1160). The settings on record: 45 min, higher = more signal, called active from +8 up or from −8 down.
Chain of NADPH oxidase 4 (Homo sapiens) (Q9NPH5 whole entry, looked up): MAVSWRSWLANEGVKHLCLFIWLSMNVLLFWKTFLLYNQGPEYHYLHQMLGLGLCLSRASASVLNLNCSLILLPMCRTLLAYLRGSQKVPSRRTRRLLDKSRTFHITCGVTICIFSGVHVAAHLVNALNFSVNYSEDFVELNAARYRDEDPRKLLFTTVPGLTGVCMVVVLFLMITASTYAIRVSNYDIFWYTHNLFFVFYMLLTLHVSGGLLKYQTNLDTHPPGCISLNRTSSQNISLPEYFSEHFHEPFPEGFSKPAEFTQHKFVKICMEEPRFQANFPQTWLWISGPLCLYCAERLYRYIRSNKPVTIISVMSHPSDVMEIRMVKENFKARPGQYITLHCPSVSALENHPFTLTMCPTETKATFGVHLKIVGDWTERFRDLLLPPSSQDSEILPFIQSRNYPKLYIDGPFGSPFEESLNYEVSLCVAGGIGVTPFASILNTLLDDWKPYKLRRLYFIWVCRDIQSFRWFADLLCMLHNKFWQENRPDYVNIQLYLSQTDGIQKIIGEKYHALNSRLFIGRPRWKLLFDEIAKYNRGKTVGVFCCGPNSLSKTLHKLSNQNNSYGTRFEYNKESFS
Experiment [10] concerns the target NADPH oxidase 5 (Homo sapiens) (UniProt Q96PH1). As to the kind of experiment: NOX5-dependent H2O2 signal modulators, primary screen, NOX inhibitor project, cell-based, HEK293-NOX5, Amplex Red fluorescence (AID 1161). The conditions noted are these: HEK293-NOX5, ionomycin, 45 min, higher = more signal.
Experiment [11] can be described thus: A549 cell viability effects, profiling panel, calcein-AM fluorescence, 48 h, basal (AID 1162). Further: test concentration not given here. The conditions noted are these: higher = more signal.
Experiment [12] is described as follows: adipocyte viability effects, profiling panel, cell-based, 3T3-L1 adipocytes, calcein-AM fluorescence, 48 h, basal (AID 1163). Further: test concentration not given here. The conditions noted are these: 3T3-L1 adipocytes viability, higher = more signal.
The nature of experiment [13]: HepG2 cell viability effects, profiling panel, calcein-AM fluorescence, 48 h, basal (AID 1164). Further: test concentration not given here. The conditions noted are these: higher = more signal.
Experiment [14] is described as follows: MM1S cell viability effects, profiling panel, calcein-AM fluorescence, 48 h, basal (AID 1165).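 Further: viability of MM1S multiple myeloma cells under basal unstimulated conditions; test concentration not given here.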 The conditions noted are these: higher = more signal.
The nature of experiment [15]: basal RPMI8226 viability, no added stimulus, profiling panel, cell-based, calcein-AM fluorescence, 48 h, PK04 Diversity Set (AID 1166).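 Further: cells grown under basal conditions without added stimulus; test concentration not given here.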 The conditions noted are these: RPMI8226 myeloma viability, higher = more signal.
Experiment [16] in a line: basal HepG2 mitochondrial membrane potential changes, profiling panel, cell-based, JC-1 fluorescence, 24 h, 100 nL compound (AID 1167). Further: test concentration not given here. The settings on record: higher = more signal.
Experiment [17] is described as follows: basal 3T3-L1 adipocyte mitochondrial potential changes, profiling panel, cell-based, JC-1 fluorescence, 3T3-L1 adipocytes, 24 h, 100 nL compound (AID 1168). Further: test concentration not given here. The settings on record: JC-1 mitochondrial fluorescence, higher = more signal, called active from +8 up or from −8 down.
A short description of experiment [18]: basal RPMI8226 mitochondrial membrane potential changes, profiling panel, cell-based, JC-1 fluorescence, 24 h, 100 nL compound (AID 1169). Further: test concentration not given here. The conditions noted are these: RPMI8226 myeloma, JC-1 mitochondrial potential fluorescence, higher = more signal.
Experiment [19] is described as follows: basal MM1S mitochondrial membrane potential changes, profiling panel, cell-based, JC-1 fluorescence, 24 h, 100 nL compound (AID 1170). Further: test concentration not given here. The settings on record: higher = more signal.
Experiment [20] in a line: A549 lung cancer cell viability effects, profiling panel, resazurin fluorescence, 24 h, PK04 Diversity Set (AID 1171). Further: test concentration not given here. The settings on record: higher = more signal, called active from +8 up or from −8 down. (In general: Alamar Blue is a resazurin reagent that responds to reducing activity.)

Activity calls are given as the source filed them.

Chain of NADPH oxidase 5 (Homo sapiens) (Q96PH1 whole entry, looked up): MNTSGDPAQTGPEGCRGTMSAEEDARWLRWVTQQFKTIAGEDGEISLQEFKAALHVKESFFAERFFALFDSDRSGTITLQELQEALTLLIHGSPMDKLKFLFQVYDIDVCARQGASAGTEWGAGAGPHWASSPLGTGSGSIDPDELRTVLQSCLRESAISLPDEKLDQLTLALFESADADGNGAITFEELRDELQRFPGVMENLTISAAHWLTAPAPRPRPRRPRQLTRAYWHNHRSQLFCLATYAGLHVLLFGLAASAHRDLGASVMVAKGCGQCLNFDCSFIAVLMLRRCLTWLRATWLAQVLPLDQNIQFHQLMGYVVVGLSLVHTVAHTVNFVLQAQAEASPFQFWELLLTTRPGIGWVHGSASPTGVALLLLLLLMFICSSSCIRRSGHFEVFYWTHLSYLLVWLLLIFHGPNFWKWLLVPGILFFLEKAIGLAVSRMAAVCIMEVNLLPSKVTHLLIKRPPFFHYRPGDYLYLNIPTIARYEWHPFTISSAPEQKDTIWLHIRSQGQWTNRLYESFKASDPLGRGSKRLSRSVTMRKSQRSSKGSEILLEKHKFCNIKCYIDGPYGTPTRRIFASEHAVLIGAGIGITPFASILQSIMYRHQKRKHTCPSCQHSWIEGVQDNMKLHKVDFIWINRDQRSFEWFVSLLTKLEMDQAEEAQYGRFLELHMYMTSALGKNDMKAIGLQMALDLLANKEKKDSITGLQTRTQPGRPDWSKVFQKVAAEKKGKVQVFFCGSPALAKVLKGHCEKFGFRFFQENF

`Cc1ccc(S(=O)(=O)n2c3ccccc3c3nnc(C(=O)c4ccccc4)nc32)cc1`: the z-score in experiment [1] was 1.04 (inactive); in [3] it was 4.4 (inactive); in experiment [4], 0.266 (inactive); in experiment [5], -0.0784 (inactive); in experiment [6] it was 0.421 (inactive); in experiment [7], 0.479. For the same compound, the z-score in [8] is -0.0413 (inactive); in [9], 0.179 (inactive); in experiment [10], -0.341; in experiment [11], 1.8; in experiment [12], 0.294; in [13], -0.284. Moreover, the z-score in experiment [14] was -0.377; in [15] it was 0.271; in [16], -2.96; in experiment [17], 0.839 (inactive); in [18], -0.248; in experiment [19], -0.956. Also, the z-score in [20] is -0.721 (inactive). Also, the composite z-score in experiment [2] was -0.179.

On to `COC(=O)[C@H](C)NC(=O)CCC1CC(OC(=O)NCc2cccc3ccccc23)CC2(CCCC(COC(=O)NCC(c3ccccc3)c3ccccc3)O2)O1` (stereo not given in full), for which the z-score is 0.223 (inactive) in experiment [1]; -0.228 (inactive) in experiment [3]; -0.0825 (inactive) in experiment [4]; -1.34 (inactive) in [5]; -0.242 (inactive) in [6]; 0.863 in experiment [7]. Besides, the z-score was -0.121 (inactive) in [8]; 1.09 (inactive) in experiment [9]; 1.47 in experiment [10]; -0.101 in experiment [11]; -0.294 in [12]; -0.618 in [13]. The z-score is -3.41 in experiment [14]; -1.22 in [15]; 1.21 in experiment [16]; -0.0303 (inactive) in experiment [17]; -0.125 in experiment [18]; -0.493 in experiment [19]. In [20], the z-score was 2.23 (inactive). Also, in experiment [2], the composite z-score is -0.0562.

Regarding `CCCCC#C[C@@H]1C=C[C@H](OC(C)=O)[C@@H](COC(C)=O)O1`, the z-score is -0.656 (inactive) in [1]; 0.604 (inactive) in experiment [3]; 0.364 (inactive) in experiment [4]; -0.89 (inactive) in [5]; -0.0473 (inactive) in experiment [6]; -0.268 in [7]. Also, the z-score in experiment [8] is -2.78 (inactive); in experiment [9] it was 1.05 (inactive); in experiment [10], 2.02; in experiment [11], -0.0464; in [12], -0.515; in [13], -1.14. The z-score is -3.37 in experiment [14]; -3.02 in experiment [15]; -1.24 in experiment [16]; 0.378 (inactive) in [17]; -0.746 in [18]; -2.22 in [19]. Further, the z-score in [20] was 0.451 (inactive). For the same compound, in experiment [2], the composite z-score was -0.0111.

As to `CC(C)CON=C1C[C@@H](O)[C@@H](O)[C@@H]2[C@@H]3C(=O)N(c4cccc(Oc5ccccc5)c4)C(=O)[C@@H]3CC[C@@H]12`, the z-score in [1] is -0.211 (inactive); in experiment [3], 2.34 (inactive); in experiment [4], -0.696 (inactive); in [5], 1.07 (inactive); in [6] it was -1.36 (inactive); in experiment [7], 0.6. Moreover, the z-score is -0.191 (inactive) in [8]; 0.352 (inactive) in experiment [9]; -0.51 in [10]; 1.52 in experiment [11]; 0.797 in [12]; 0.626 in [13]. Also, the z-score is -0.779 in experiment [14]; 0.0135 in experiment [15]; 0.291 in experiment [16]; 0.411 (inactive) in experiment [17]; 0.615 in experiment [18]; -1.78 in experiment [19]. Also, the z-score in experiment [20] is -0.908 (inactive). The composite z-score in experiment [2] was -0.321.

For the compound `COC(=O)[C@H]1O[C@@H](c2c(OC)c(OC)c(C)c(OC)c2OC)[C@H](C)[C@@H](O)[C@H]1C`, the z-score is 0.855 (inactive) in [1]; 0.516 (inactive) in experiment [3]; 0.183 (inactive) in experiment [4]; 0.92 (inactive) in experiment [5]; 0.587 (inactive) in [6]; 0.817 in experiment [7]. Besides, the z-score in experiment [8] was 0.933 (inactive); in [9], 0.792 (inactive); in [10] it was 0.194; in experiment [11], 1.2; in experiment [12], -0.302; in experiment [13] it was 0.825. Besides, the z-score is 1 in experiment [14]; 1.36 in experiment [15]; 0.438 in experiment [16]; 0.61 (inactive) in experiment [17]; -0.398 in experiment [18]; -0.848 in [19]. Moreover, the z-score in experiment [20] was -1.27 (inactive). In addition, the composite z-score in experiment [2] was -0.0505.

As for `C[C@@H](c1ccccc1)N1C(=O)[C@H]2[C@H]3[C@H](O)[C@H](O)CC(=O)[C@H]3CC[C@H]2C1=O`, the z-score in [1] is 0.477 (inactive); in experiment [3], -0.74 (inactive); in [4], 0.0593 (inactive); in experiment [5], -0.105 (inactive); in experiment [6] it was 0.0091 (inactive); in [7], 0.297. Moreover, the z-score in experiment [8] is -0.522 (inactive); in experiment [9], 0.05 (inactive); in experiment [10] it was 0.811; in experiment [11], 0.614; in experiment [12] it was 0.205; in experiment [13] it was 0.92. For the same compound, the z-score in experiment [14] was 0.358; in experiment [15], -0.094; in [16], 0.311; in experiment [17], 1.27 (inactive); in experiment [18], -0.826; in experiment [19], 1.05. In experiment [20], the z-score is 0.288 (inactive). The compound further had a composite z-score in [2] of -0.196.

Values taken from PubChem BioAssay.
